Source: PubChem BioAssay AID2314 (National Center for Advancing Translational Sciences (NCATS), 2010)
Among all 300,000 compounds or so, about 37,000 (12%) were called active. What follows is part of a selection rich in actives, with near analogues and random picks from the rest. A number with no mark means an inactive call. No stated cut-off is given here; in the data, active means max response mostly above about 13% (no sharp cut-off); inactive means mostly below about 14%.

Assay: Cycloheximide Counterscreen for Small Molecule Inhibitors of Shiga Toxin; further: read at 38.3 µM for the half of the compounds with a filed dose; 0% is about no effect
Conditions: cell reporter, cycloheximide protein synthesis inhibition counterscreen; active compounds read high

Compound | max response
Cn1cccc1/C=N/NC(=O)c1ccc(OC(F)(F)C(F)F)cc1 | 38.1% (active)
O=C(Nc1cc(C(F)(F)F)ccc1Cl)c1cc2nc3c(c(C(F)(F)F)n2n1)CCCC3 | -1.76%
Cc1ccccc1CSc1nnc(CCCCCNC(=O)OC(C)(C)C)o1 | -1.71%
C/C=C/c1ccc(OCC(O)CN2CCCCCCC2)c(OC)c1 (stereo not given) | 9.28%
COC(=O)COc1cccc2c(=O)n(CC(=O)NCc3ccccc3)ccc12 | -1.91%
Cc1ccc2c(C)c(C(=O)N3CCC(N4CCC(C(=O)NC5CC5)CC4)CC3)oc2c1 | 0.384%
Cc1cc(NC(=O)CCC(=O)N(Cc2ccccc2)C(C(=O)NC2CCCC2)c2ccc(C)o2)no1 (stereo not given) | -2.01%
O=C(N/N=C/c1ccc(Cl)c(Cl)c1)c1ccc2nc[nH]c2c1 | 16.3% (active)
COc1ccccc1NC(=O)CCN1CCN(c2ccc(Cl)cc2)CC1 | -0.528%
COC(=O)C1(C)NC(c2ccccc2OC)C2C(=O)N(c3ccccc3)C(=O)C21 (stereo not given) | -3.69%
O=C(Cc1cccs1)Nc1ccc([N+](=O)[O-])cc1 | -1.6%
Cc1ccccc1-c1nc(CS(=O)(=O)CC(=O)N2CCc3ccccc3C2)c(C)o1 | 0.61%
CCCOc1cccc(C(=O)Nc2nnn(CCC)n2)c1 | 26.2% (active)
CCOC(=O)C1C/C(=C\C(C)=O)c2cccc(C(F)(F)F)c2O1 (stereo not given) | -2.62%
Cn1c(SCC(=O)N2CCCC2)nnc1-c1cccs1 | 11.6%
CC(=O)c1ccc(-c2nnc(CCC(=O)N(C)Cc3cnc4ccccn34)o2)s1 | 8.64%
Cc1ccc2occ(/C=N/NC(=O)c3ccccc3C)c(=O)c2c1 | 9.31%
COCCC(=O)N1CCC(Oc2ccc(C(=O)NCc3ccon3)cc2)CC1 | 2.55%
COc1ccc(CNC(=O)CN(c2ccc(OC)c(Cl)c2)S(=O)(=O)c2ccc(C)cc2)cc1 | 6.81%
CC(CN1CCCCC1)c1ccccc1 (stereo not given) | -3.13%
O=C(N/N=C/c1ccccc1O)/C(=C/c1ccccc1)CCO | 16.6% (active)
O=C(Nc1ccc2c(c1)OCO2)c1sc2cc(Cl)ccc2c1Cl | 2.36%
S=C(NCCc1ccccc1)N1CCCCC1 | 60.3% (active)

Compound | max response
COc1ccc(CN(C(=O)c2cccs2)c2nccs2)cc1OC | -2.68%
COCCNC(=O)c1ccc(Cn2c(SCC(=O)NCC3CCCO3)nc3ccc(Br)cc3c2=O)cc1 (stereo not given) | -4.2%
COC(=O)c1ccc(CSc2ccccc2C)o1 | -1.75%
Cc1cccc(C(=O)NC(=S)N2CCN(c3ccc([N+](=O)[O-])cc3)CC2)c1 | -1.96%
O=C(c1cccc([N+](=O)[O-])c1)N1CCN(Cc2ccccc2)CC1 | -6.89%
COc1ccccc1CCNC(=O)C1CCN(C(=O)/C=C/c2ccccc2)CC1 | 14.7% (active)
Cc1cc(C)c(NC(=O)C[N+](C)(C)CC(O)COc2cccc3ccccc23)c(C)c1 (stereo not given) | -2.87%
S=C(NCCc1ccccc1)N1CCn2cccc2C1c1ccncc1 (stereo not given) | 6.15%
Cc1ccc(CN(Cc2cccnc2)C(=S)Nc2cc(Cl)ccc2C)cc1 | -1.05%
CCOc1ccc(N(CC(=O)Nc2ccccc2F)S(=O)(=O)c2c(C)[nH]c(=O)[nH]c2=O)cc1 | 9.46%
CC1CN(CCCOc2ccccc2-c2ccccc2)CC(C)O1 (stereo not given) | -3.01%
COc1cccc(C(=O)N/N=C(\C)c2cccc(NC(=O)c3ccc(F)cc3)c2)c1OC | 27.3% (active)
Cc1ccc(C)c(NC(=O)c2ccc(OC(=O)c3ccco3)cc2)c1 | 12.4%
COc1ccc(Nc2oc(-c3ccccc3Cl)nc2C#N)cc1 | 9%
Cc1ccc(S(=O)(=O)N(C)CC(=O)NCCc2c[nH]c3ccccc23)cc1 | 0.209%
COc1ccc(S(=O)(=O)N2CCOCC2)cc1C(=O)Nc1nc2ccccc2s1 | 8.09%
CC(Sc1nnc(CNC(=O)c2ccccc2F)n1C)C(=O)Nc1nccs1 (stereo not given) | -1.64%
O=C(Nc1ccccc1-c1ccccc1)c1cccs1 | 5.16%
O=C(Nc1ccc(Br)cc1)c1cccc(NC(=O)C2C3CC4OC(=O)C2C4C3)c1 (stereo not given) | 14%
CCCNC(=O)c1ccc(N2CCC3(CC2)CC(c2ccc(Cl)cc2)=NO3)c([N+](=O)[O-])c1 | -0.889%
Cc1cc(C)n(CC(O)CN(c2ccccc2)S(=O)(=O)c2ccc3ccccc3c2)n1 (stereo not given) | -3.48%
CCOC(=O)C(C(=O)OCC)C(C#N)c1ccccc1 (stereo not given) | -1.71%
